The inhibition is the drop in the measured response relative to a control, in per cent.

In PubChem BioAssay one finds growth inhibition, inhibition and outcome data, which are given here for 19 compounds.

Assay [1] in a line: antimalarial activity against Dd2 strain (AID 2302;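 active = growth inhibition above 50% at the single 2 µM test dose, taken to imply half-maximal potency below 2 µM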;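 also: 0% = DMSO untreated growth and 100% = chloroquine plus artemisinin killed control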). Conditions: P. falciparum Dd2 in RBCs, LDH growth readout, 72 h; at 2 µM; active compounds read high.
Assay [2] is described as follows: human hepatoma cell viability loss – ATP luminescence, cytotoxicity control for P. falciparum antimalarial project, primary screen (AID 2303;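 active = inhibition above 50%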;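 also: 0% = DMSO wells and 100% = digitonin-killed cells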). Conditions: HepG2 viability, 24-48 h, at 10 µM, active compounds read high.
Assay [3] has as its target L-lactate dehydrogenase (Plasmodium falciparum (isolate CDC / Honduras)) (UniProt Q27743). Nature of the assay: PfLDH activity inhibition – cell lysate, 3D7 strain, counter-screen for P. falciparum growth inhibition project (AID 2304).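 Also: 0% = vehicle and 100% = reference inhibitor.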 Particulars: P. falciparum 3D7 crude extract, LDH APAD/NBT absorbance; at 2 µM; active compounds read high. (In general: The purpose of a counterscreen is to sort out artefacts and off-target activity.)

A short description of assay [4]: inhibition of 3D7 malaria parasite growth – strain 3D7 (AID 2306).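 Also: 0% = DMSO wells and 100% = chloroquine plus artemisinin control wells.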 Particulars: P. falciparum 3D7 erythrocytic growth, LDH absorbance, 72 h; at 2 µM; active compounds read high.
Assay [5] concerns the target Calcium-dependent protein kinase 1 (Plasmodium falciparum (isolate 3D7)) (UniProt P62344). Nature of the assay: PfCDPK1 kinase inhibitors, biochemical, TCAMS library (AID 1159585; cut-off not given, nearly all actives have IC50 up to about 0.98 µM;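 also: inhibitors leave more ATP so luminescence rises with inhibition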). Particulars: recombinant PfCDPK1, Kinase-Glo ATP depletion luminescence. A general note: Kinase-Glo measures the ATP left after a reaction by luminescence.
Assay [6] deals with Plasmodium falciparum protein kinase 6 (PK6, PF3D7_1337100) (UniProt Q8IDW1). Nature of the assay: PfPK6 kinase inhibitors, biochemical, TCAMS library (AID 1159586). Particulars: recombinant PfPK6, Kinase-Glo ATP depletion luminescence.
The target of assay [7] is Protein kinase 7 (PK7), Plasmodium falciparum 3D7 (PF3D7_0213400) (UniProt Q7YTF7). Nature of the assay: inhibition of Plasmodium PK7 catalytic activity – biochemical, TCAMS antimalarial set, Kinase-Glo luminescence (AID 1159587). Conditions: recombinant PfPK7, Kinase-Glo ATP depletion luminescence.
For assay [8], the target named is Calcium-dependent protein kinase 4 (Plasmodium falciparum (isolate 3D7)) (UniProt Q8IBS5). Nature of the assay: PfCDPK4 kinase inhibitors, biochemical, TCAMS library (AID 1159588; cut-off not given, nearly all actives have IC50 up to about 0.91 µM). Conditions: recombinant PfCDPK4, Kinase-Glo ATP depletion luminescence.

Values without a mark were called inactive. For some assays here: Results with a measured potency or affinity are listed apart. Calls of active or inactive are those of the source. Unless noted, no rule for the calls is given here.

Protein kinase 7 (PK7), Plasmodium falciparum 3D7 (PF3D7_0213400), sequence (Q7YTF7 1-343): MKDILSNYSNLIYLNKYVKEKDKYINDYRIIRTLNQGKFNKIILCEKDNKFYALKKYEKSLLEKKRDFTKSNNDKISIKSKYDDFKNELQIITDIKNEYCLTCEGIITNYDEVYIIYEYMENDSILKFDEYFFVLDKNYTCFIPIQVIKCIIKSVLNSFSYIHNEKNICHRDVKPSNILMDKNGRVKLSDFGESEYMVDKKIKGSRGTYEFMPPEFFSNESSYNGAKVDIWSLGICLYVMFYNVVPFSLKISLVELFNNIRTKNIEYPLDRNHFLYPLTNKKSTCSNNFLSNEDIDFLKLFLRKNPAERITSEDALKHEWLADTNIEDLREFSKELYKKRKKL
L-lactate dehydrogenase (Plasmodium falciparum (isolate CDC / Honduras)), sequence (Q27743 whole entry, looked up): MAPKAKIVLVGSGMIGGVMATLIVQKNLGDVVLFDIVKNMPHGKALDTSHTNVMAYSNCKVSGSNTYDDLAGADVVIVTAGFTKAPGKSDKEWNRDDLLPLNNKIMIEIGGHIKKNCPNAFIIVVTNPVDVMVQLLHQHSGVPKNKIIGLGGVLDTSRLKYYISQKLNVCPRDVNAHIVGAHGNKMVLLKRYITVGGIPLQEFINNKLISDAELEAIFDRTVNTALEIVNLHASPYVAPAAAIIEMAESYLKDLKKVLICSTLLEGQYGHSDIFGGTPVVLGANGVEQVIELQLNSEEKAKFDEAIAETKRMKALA
Calcium-dependent protein kinase 1 (Plasmodium falciparum (isolate 3D7)), sequence (P62344 whole entry, looked up): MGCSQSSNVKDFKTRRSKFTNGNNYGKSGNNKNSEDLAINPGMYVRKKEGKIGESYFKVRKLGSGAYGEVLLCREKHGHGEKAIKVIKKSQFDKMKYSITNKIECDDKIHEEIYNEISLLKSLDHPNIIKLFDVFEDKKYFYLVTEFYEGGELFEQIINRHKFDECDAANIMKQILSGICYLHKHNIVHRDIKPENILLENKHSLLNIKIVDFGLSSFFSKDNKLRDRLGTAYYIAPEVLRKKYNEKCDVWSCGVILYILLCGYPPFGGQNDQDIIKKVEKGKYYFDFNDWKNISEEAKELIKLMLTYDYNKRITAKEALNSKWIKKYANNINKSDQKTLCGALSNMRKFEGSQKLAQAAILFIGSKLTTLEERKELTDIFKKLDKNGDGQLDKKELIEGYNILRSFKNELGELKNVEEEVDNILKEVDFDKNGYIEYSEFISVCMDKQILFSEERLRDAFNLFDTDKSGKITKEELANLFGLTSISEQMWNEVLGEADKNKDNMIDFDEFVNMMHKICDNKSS
Plasmodium falciparum protein kinase 6 (PK6, PF3D7_1337100), sequence (Q8IDW1 1-305): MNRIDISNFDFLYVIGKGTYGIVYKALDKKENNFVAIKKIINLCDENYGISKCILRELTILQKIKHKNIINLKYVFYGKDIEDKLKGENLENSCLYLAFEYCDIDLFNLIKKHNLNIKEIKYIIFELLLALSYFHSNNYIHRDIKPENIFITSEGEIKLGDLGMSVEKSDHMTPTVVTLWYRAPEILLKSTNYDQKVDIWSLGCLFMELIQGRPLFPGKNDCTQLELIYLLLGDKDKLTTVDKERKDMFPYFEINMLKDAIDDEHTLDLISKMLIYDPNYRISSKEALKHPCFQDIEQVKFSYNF
Calcium-dependent protein kinase 4 (Plasmodium falciparum (isolate 3D7)), sequence (Q8IBS5 whole entry, looked up): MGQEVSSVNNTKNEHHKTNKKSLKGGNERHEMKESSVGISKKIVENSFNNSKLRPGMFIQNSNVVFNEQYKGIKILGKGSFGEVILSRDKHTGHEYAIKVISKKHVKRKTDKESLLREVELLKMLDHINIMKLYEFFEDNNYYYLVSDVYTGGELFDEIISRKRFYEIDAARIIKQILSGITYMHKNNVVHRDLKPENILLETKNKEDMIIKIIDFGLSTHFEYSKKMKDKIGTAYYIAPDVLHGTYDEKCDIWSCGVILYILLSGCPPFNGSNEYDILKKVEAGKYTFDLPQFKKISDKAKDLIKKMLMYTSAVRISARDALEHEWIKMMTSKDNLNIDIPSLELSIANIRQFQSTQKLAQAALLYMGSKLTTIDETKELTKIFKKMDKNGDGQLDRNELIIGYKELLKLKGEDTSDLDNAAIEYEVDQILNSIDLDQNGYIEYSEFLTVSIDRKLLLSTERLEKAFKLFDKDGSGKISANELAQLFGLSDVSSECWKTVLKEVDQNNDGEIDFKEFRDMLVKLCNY

For the compound `COc1ccc2nc(C)cc(NN=Cc3ccccc3Cl)c2c1`, the growth inhibition in assay [1] and in assay [4] was 100% (active) in each case. Further, the inhibition was 0% in assay [2] and 5% in assay [3]. Also, the result in assay [5], in assay [6], in assay [7] and in assay [8] was inactive.

In the case of `COc1ccc(NC(=O)NC2CCN(CCCOc3ccnc4cc(Cl)ccc34)C2)cc1OC` (configuration not stated), the growth inhibition was 16% in assay [1] and 90% (active) in assay [4]. For the same compound, the inhibition is 6% in assay [2] and 1% in assay [3]. Also, the outcome in assay [5], in assay [6], in assay [7] and in assay [8] was inactive.

For `O=c1cc(N2CCCNCC2)c(Cl)nn1Cc1ccc(NS(=O)(=O)c2ccc(Oc3ccccc3)cc2)cc1`, the figures for the growth inhibition in assay [1] and in assay [4] were -4% and 98% (active), respectively. Further, the inhibition in assay [2] was 0%; in assay [3], -2%. In addition, the result in assay [5], in assay [6], in assay [7] and in assay [8] was inactive.

`Cc1ccc2nc(C)cc(NC(=O)Nc3ccc(N(C)C)cc3)c2c1`: the growth inhibition is 41% in assay [1] and 100% (active) in assay [4]. Further, the inhibition in assay [2] is 12%; in assay [3], -3%. Further, the result in assay [5], in assay [6], in assay [7] and in assay [8] was inactive.

As to `Cc1cc(C2CCN(CCCCNC(=O)c3ccc(NC(=O)c4ccc(Cl)cc4)cc3)CC2)c(C)cc1OCc1cccnc1`, the growth inhibition in assay [1] is 90% (active); in assay [4], 101% (active). The inhibition in assay [2] was 39%; in assay [3], 0%. For the same compound, the result in assay [5], in assay [6], in assay [7] and in assay [8] was inactive.

As to `CC(C)(C)c1ccc(NC(=O)c2cccc(CN3CCCN(Cc4ccc(F)cc4)CC3)c2)cc1`, the growth inhibition in assay [1] is 2%; in assay [4], 88% (active). Moreover, the figures for the inhibition in assay [2] and in assay [3] were 35% and 0%, respectively. Further, the outcome in assay [5], in assay [6], in assay [7] and in assay [8] was inactive.

For `O=C(Nc1ccccc1O)c1ccc(Oc2cccc(C(=O)Nc3ccccc3O)c2)cc1`, the growth inhibition in assay [1] is 70% (active); in assay [4], 97% (active). The values for the inhibition in assay [2] and in assay [3] were 33% and -1%, respectively. The result in assay [5], in assay [6], in assay [7] and in assay [8] was inactive.

In the case of `O=C(Nc1ccncc1)c1cn(-c2ccccc2)nc1-c1cccs1`, the growth inhibition was 10% in assay [1] and 98% (active) in assay [4]. For the same compound, the inhibition in assay [2] is 7%; in assay [3], 4%. The outcome in assay [5], in assay [6], in assay [7] and in assay [8] was inactive.

As to `CCc1nc2c(N)nc(N)nc2nc1-c1ccc(OC)cc1`, the values for the growth inhibition in assay [1] and in assay [4] were -3% and 86% (active), respectively. Moreover, the inhibition in assay [2] is 44%; in assay [3] it was 2%. Further, the outcome in assay [5], in assay [6], in assay [7] and in assay [8] was inactive.

Turning to `O=C1c2cc(I)ccc2SC1c1ccccc1` (configuration not stated), the growth inhibition in assay [1] was 98% (active); in assay [4], 96% (active). Further, the inhibition was -7% in assay [2] and -2% in assay [3]. Moreover, the outcome in assay [5], in assay [6], in assay [7] and in assay [8] was inactive.

Consider `COc1ccccc1C1CCN(C2CCC(NC(=O)/C=C/c3cc(F)cc(F)c3)CC2)CC1` (configuration not stated), for which the growth inhibition in assay [1] is 15%; in assay [4], 91% (active). The figures for the inhibition in assay [2] and in assay [3] were 45% and 0%, respectively. For the same compound, the outcome in assay [5], in assay [6], in assay [7] and in assay [8] was inactive.

For `CCCCN(Cc1cc(Cl)c(OC)c(OC)c1)c1ccc(C(O)(C(F)(F)F)C(F)(F)F)cc1`, the growth inhibition in assay [1] is 73% (active); in assay [4], 98% (active). For the same compound, the figures for the inhibition in assay [2] and in assay [3] were 3% and 6%, respectively. Besides, the outcome in assay [5], in assay [6], in assay [7] and in assay [8] was inactive.

With `COc1ccc(-c2ccc(S(=O)(=O)Nc3cc4c(cc3OC(C)C)CCN(C)CC4)cc2)cc1`, the growth inhibition is 2% in assay [1] and 98% (active) in assay [4]. Besides, the inhibition is 16% in assay [2] and -4% in assay [3]. The result in assay [5], in assay [6], in assay [7] and in assay [8] was inactive.

As to `FC(F)(F)c1ccc2nccc(NN=Cc3ccc(Cl)cc3)c2c1`, the growth inhibition in assay [1] was 53% (active); in assay [4], 102% (active). Also, the inhibition in assay [2] is 5%; in assay [3] it was -2%. Also, the outcome in assay [5], in assay [6], in assay [7] and in assay [8] was inactive.

For `CCNc1cc(C(=O)N[C@@H](Cc2ccc(F)c(F)c2)[C@H](O)CNCc2cccc(OC)c2)cc(N2CCCCS2(=O)=O)c1`, the values for the growth inhibition in assay [1] and in assay [4] were 85% (active) and 99% (active), respectively. In addition, the inhibition was 4% in assay [2] and -7% in assay [3]. For the same compound, the result in assay [5], in assay [6], in assay [7] and in assay [8] was inactive.

On to `CN(C)CCOc1cc(NC(=O)Nc2ccc(-c3ccncc3)c(C(F)(F)F)c2)ccc1Cl`, for which the growth inhibition was 79% (active) in assay [1] and 100% (active) in assay [4]. For the same compound, the inhibition was 36% in assay [2] and 3% in assay [3]. Moreover, the result in assay [5], in assay [6], in assay [7] and in assay [8] was inactive.

Consider `COc1cc2c(cc1S(=O)(=O)c1ccc(NC(=O)c3cc4ccccc4s3)cc1)CCN(C)CC2`, for which the growth inhibition in assay [1] was 88% (active); in assay [4], 100% (active). For the same compound, the inhibition in assay [2] is 21%; in assay [3], 2%. For the same compound, the outcome in assay [5], in assay [6], in assay [7] and in assay [8] was inactive.

Turning to `CC(C)(C)c1ccc(CN2CCC(NC(=O)c3ccc(-c4ccccc4Cl)s3)CC2)cc1`, the growth inhibition in assay [1] was 29%; in assay [4], 84% (active). Besides, the values for the inhibition in assay [2] and in assay [3] were 36% and 4%, respectively. In addition, the outcome in assay [5], in assay [6], in assay [7] and in assay [8] was inactive.

In the case of `O=C(/C=C/c1ccc(Cl)c(Cl)c1)NC1CCN(CCCNC(=O)c2cccc(Cl)c2)CC1`, the growth inhibition in assay [1] was 28%; in assay [4], 100% (active). Besides, the inhibition in assay [2] was 36%; in assay [3] it was -2%. Besides, the result in assay [5], in assay [6], in assay [7] and in assay [8] was inactive.
